Assay outcomes (PubChem)
An excerpt weighted towards active compounds, which were near 3.7% of everything screened.
TIM10 inh: growth inhibitors of isogenic TIM10 control yeast, primary screen, counter-screen for tim10-1 yeast inhibitor project, luminescence, uHTS | S. cerevisiae TIM10 strain growth, BacTiter-Glo luminescence, 24 h | inhibition, % at 10 µM | 1.4% of 330,000 active | AID 463195, 2010;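 active = inhibition of 40% or more at the single tested concentration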;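 also: wild-type TIM10 isogenic control strain grown at permissive 25 °C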
tim10-1 inh: growth inhibitors of tim10-1 mutant yeast, primary screen, luminescence, uHTS. S. cerevisiae tim10-1 ts strain growth, BacTiter-Glo, 24 h. inhibition, % at 20 µM. 2.2% of 330,000 active;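 active = inhibition of at least 40%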;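 also: mutant grown at 25 °C; 0% = DMSO wells with yeast and 100% = wells holding no yeast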
PfHsp90 set2: growth inhibition of PfHsp90-expressing yeast, primary screen, antimalarial PfHsp90 inhibitor project, S. cerevisiae, BacTiter-Glo luminescence, single point, set 2 | BacTiter-Glo ATP, 48 h; yeast lacking PDR1 and PDR3 efflux regulators | inhibition, % at 9.4 µM | 0.32% of 310,000 active | AID 504621, 2011;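 active = every replicate shows inhibition above about 80%, whatever the replicate mean, limit read from the data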;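 also: 0% = DMSO neutral controls and 100% = 20 µM radicicol positive controls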
tim23-1 inh: growth inhibitors of tim23-1 mutant yeast, primary screen, luminescence, uHTS. S. cerevisiae tim23-1 growth, BacTiter-Glo luminescence, 24 h. inhibition, % at 20 µM. 1.3% of 330,000 active. AID 463212, 2010;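 active = growth inhibition of the mutant yeast at or above 50%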;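 also: temperature-sensitive mutant grown at 25 °C; plate controls were DMSO-treated mutant yeast for no effect and medium wells lacking yeast for full effect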
V-ATPase pH: regulators of yeast V-ATPase proton pumping, primary screen, pHLuorin cytosolic pH fluorescence. S. cerevisiae. response, % at 10 µM. 0.37% of 350,000 active. AID 504577, 2011; in the data active = response mostly above about 7.3%, no sharp cut-off; inactive = mostly below about 5.4%; also: actives read high
tim23-1 confirm: tim23-1 mutant yeast growth inhibitors, confirmation, luminescence, single concentration. shares compounds with tim23-1 inh. AID 463218, 2010. 83% of 4,400 active. inhibition, % at 20 µM. S. cerevisiae tim23-1 growth, BacTiter-Glo luminescence, 24 h;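 active = inhibition above about 39% in either of two replicate wells at 20 µM, limit read from the data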;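 also: temperature-sensitive tim23-1 mutant grown at 25 °C; 0% = DMSO wells with yeast and 100% = medium wells without yeast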
Active calls of the source: *.

How did COc1cccc(C(=O)Nc2nc3ccccc3s2)c1 do in these assays?
TIM10 inh: 22; tim10-1 inh: 10; PfHsp90 set2: 1; tim23-1 inh: 36; V-ATPase pH: 3

How did Cc1ccc(C)c(-c2csc(N/N=C/c3ccco3)n2)c1 do in these assays?
TIM10 inh: 18; tim10-1 inh: 30; PfHsp90 set2: 15; tim23-1 inh: 56*; V-ATPase pH: 2; tim23-1 confirm: 39*

Results for O=C(Nc1ccc(C(F)(F)F)cc1)c1ccccc1 ?
TIM10 inh: 11; tim10-1 inh: 4; PfHsp90 set2: 8; tim23-1 inh: -1; V-ATPase pH: -8

How did COc1ccc(OCc2cc(C(=O)N3CCCCCCC3)no2)c(Cl)c1 do in these assays?
TIM10 inh: 7; tim10-1 inh: 17; PfHsp90 set2: -4; tim23-1 inh: 20; V-ATPase pH: 1

Results for Cc1cc(C)c(CN2CCN(C(=O)Cn3cnc4c(NCc5ccccc5)ncnc43)CC2)c(C)c1 ?
TIM10 inh: 9; tim10-1 inh: 10; PfHsp90 set2: -14; tim23-1 inh: 92*; V-ATPase pH: 0; tim23-1 confirm: 12

How did O=C(Nc1cccc(Cl)c1)c1nc[nH]c1C(=O)N1CCN(c2ccccc2)CC1 do in these assays?
TIM10 inh: 1; tim10-1 inh: 9; PfHsp90 set2: 1; tim23-1 inh: 7; V-ATPase pH: -1

How did COc1ccc(C(=O)COC(=O)CCN=C2NS(=O)(=O)c3ccccc32)c(OC)c1 do in these assays?
TIM10 inh: 6; tim10-1 inh: -1; tim23-1 inh: 8; V-ATPase pH: 3

How did Clc1ccc(OCc2nnnn2-c2ccccc2)cc1 do in these assays?
TIM10 inh: 7; tim10-1 inh: 39; PfHsp90 set2: 9; tim23-1 inh: 30; V-ATPase pH: 7

Results for O=C(Nc1ccc2ccccc2c1)c1cccc([N+](=O)[O-])c1 ?
TIM10 inh: 12; tim10-1 inh: -13; PfHsp90 set2: 11; tim23-1 inh: 24; V-ATPase pH: -1

What do the screens show for `Oc1ccc(-c2nccc(-c3cccs3)n2)cc1`?
TIM10 inh: 20; tim10-1 inh: 8; tim23-1 inh: 57*; V-ATPase pH: 0; tim23-1 confirm: 58*

How did O=C(N/N=C/C(Br)=C\c1ccccc1)c1ccco1 do in these assays?
TIM10 inh: -15; tim10-1 inh: -88; PfHsp90 set2: 13; tim23-1 inh: 66*; V-ATPase pH: 2; tim23-1 confirm: 45*

Results for Cc1cccc(/C=N/NC(=O)c2ccccc2OCc2cccc(Br)c2)n1 ?
TIM10 inh: 0; tim10-1 inh: 25; PfHsp90 set2: 12; tim23-1 inh: 51*; V-ATPase pH: 1; tim23-1 confirm: 55*

Results for O=C(COc1c(Br)cc(Br)c2cccnc12)N1CCc2ccccc2C1 ?
TIM10 inh: 12; tim10-1 inh: 36; PfHsp90 set2: -27; tim23-1 inh: 51*; V-ATPase pH: 0; tim23-1 confirm: 51*

What do the screens show for `CCc1cc2cccc(C)c2nc1SCC(=O)N1CCN(C(=O)c2ccco2)CC1`?
TIM10 inh: 5; tim10-1 inh: 30; PfHsp90 set2: -15; tim23-1 inh: 57*; V-ATPase pH: 1; tim23-1 confirm: 38*

How did Oc1ccc(/C=N/Nc2cc(N3CCCC3)nc(N3CCCC3)n2)cc1 do in these assays?
TIM10 inh: 22; tim10-1 inh: 20; PfHsp90 set2: 17; tim23-1 inh: 27; V-ATPase pH: -3

Results for COc1cc(OC)cc(C(=O)NCC(=O)NCC(c2ccco2)N2CCCCC2)c1 (stereo not given) ?
TIM10 inh: 2; tim10-1 inh: -10; PfHsp90 set2: -6; tim23-1 inh: -5; V-ATPase pH: 4

What do the screens show for `O=C(CCl)Nc1ccccc1Sc1ccccc1`?
TIM10 inh: -2; tim10-1 inh: 19; PfHsp90 set2: 2; tim23-1 inh: 8; V-ATPase pH: 4

Results for Cc1ccc(C(=O)Nc2nc(C(C)(C)C)cs2)s1 ?
TIM10 inh: -4; tim10-1 inh: 9; PfHsp90 set2: -19; tim23-1 inh: 52*; V-ATPase pH: 4; tim23-1 confirm: 42*

What do the screens show for `COc1ccc(C2/C=C\CN(C(=O)c3ccccc3)CC(=O)N2Cc2cccc(F)c2)cc1` (stereo not given)?
TIM10 inh: 16; tim10-1 inh: 30; PfHsp90 set2: 5; tim23-1 inh: 59*; V-ATPase pH: -1; tim23-1 confirm: 42*

Results for Cc1ccc(-c2noc(CNC(=O)c3ccc4c(c3)OCO4)n2)cc1 ?
TIM10 inh: -11; tim10-1 inh: -12; PfHsp90 set2: 19; tim23-1 inh: -1; V-ATPase pH: -1

What do the screens show for `O=C(c1ccccc1)N1C(=O)C(c2ccccc2)Oc2ccccc21` (stereo not given)?
TIM10 inh: 33; tim10-1 inh: 39; PfHsp90 set2: -98; tim23-1 inh: 80*; V-ATPase pH: 2; tim23-1 confirm: 57*

What do the screens show for `C#CCOCCOCCOCCNc1nc(N2CCN(C(=O)CCCCCCCCCCNC(=O)Cn3cc(C[C@@H](C)O)nn3)CC2)nc(N2CCN(C(=O)CCCCCCCCCCNC(=O)[C@@H]([C@H](C)CC)n3cc(CCCCCN)nn3)CC2)n1`?
TIM10 inh: 13; tim10-1 inh: 31; PfHsp90 set2: 5; tim23-1 inh: 37; V-ATPase pH: 11

What do the screens show for `Cc1c(CCOC(=O)C23CC4CC(CC(C)(C4)C2)C3)sc[n+]1CC(=O)c1ccccc1`?
TIM10 inh: 18; tim10-1 inh: 5; PfHsp90 set2: -28; tim23-1 inh: 62*; V-ATPase pH: -2; tim23-1 confirm: 18

How did Cc1ccc(/C(N)=N/OC(=O)c2cccc(Cn3cc(C(F)(F)F)ccc3=O)c2)cc1 do in these assays?
TIM10 inh: 23; tim10-1 inh: 39; PfHsp90 set2: -4; tim23-1 inh: 59*; V-ATPase pH: -2; tim23-1 confirm: 60*

Results for CC(=O)Nc1cc2nc(C)n(Cc3ccccc3[N+](=O)[O-])c2nc1C ?
TIM10 inh: 0; tim10-1 inh: 12; PfHsp90 set2: 18; tim23-1 inh: 15; V-ATPase pH: -1

What do the screens show for `Cn1c(=S)n(/N=C/c2ccc3c(c2)OCO3)c2ccccc21`?
TIM10 inh: -7; tim10-1 inh: 7; tim23-1 inh: 0; V-ATPase pH: -2

What do the screens show for `O=C(NCCS(=O)(=O)NCCc1ccccc1)c1ccccc1`?
TIM10 inh: -6; tim10-1 inh: -4; PfHsp90 set2: 8; tim23-1 inh: 3; V-ATPase pH: 2

What do the screens show for `Nc1ccc(N=Nc2ccccc2)c2cccnc12`?
TIM10 inh: 21; tim10-1 inh: 36; PfHsp90 set2: -42; tim23-1 inh: 59*; V-ATPase pH: -1; tim23-1 confirm: 51*
